Compounds with a hit are over-represented: about 6.6% of the library has one in this group of screens.
MCF10A rerep – inducers of DNA re-replication in MCF 10A breast cells; MCF 10A DNA re-replication, Hoechst nuclear intensity, 48 h; 350,000 compounds, 2.9% hits; Potency, µM (doses to about 46.1 µM), inactives show at the highest dose activity, positive = re-replication, most hits filed as activators; also: % of control where 0% means no effect; nearly all actives have a fitted effect of over 50% in size
SW480 rerep – DNA re-replication induction in SW480 cells | SW480 DNA re-replication, Hoechst DNA content imaging, 48 h | AID 624297 | Potency, µM (top dose mostly 46.1 µM), inactives show top-dose re-replication activation, actives largely listed as activators | 340,000 compounds, 1.8% hits; also: % of control where 0% means no effect; nearly all actives have a fitted effect of over 55% in size
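Cells (250 per well) received 23 nL compound or DMSO by pin tool and were kept 48 hr at 37 C, 5% CO2. Nuclei were then stained with Hoechst for 40 min and scanned for DNA content.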
KB-3-1 tox – KB-3-1 parental cell cytotoxicity. KB-3-1 viability, CellTiter-Glo ATP luminescence, 72 h. Potency, µM (highest dose often 46.1 µM), actives largely listed as cytotoxic. 400,000 compounds, 1.4% hits. AID 1347075; also: % is scaled to controls: 0 for no effect and ±100 for the full control effect; nearly all actives have a fitted effect of over 60% in size
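Cytotoxicity in the drug-sensitive parental line KB-3-1 was scored as loss of CellTiter-Glo luminescence following 72 h incubation with compound. Values come from curve fitting of normalized concentration-response data.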
TSG101-PTAP inh – blocks PTAP/TSG101 interaction to inhibit HIV-1 budding; Q99816; Fluorescence polarization, FITC-PTAP peptide / Tsg101 binding; Potency, µM (series often up to 115 µM), without a hit: at the highest dose activity change, negative = inhibition, usual class: inhibitors; 340,000 tested, under 10 active; active = well fitted inhibition curve with a large enough effect in the main read-out, with a control signal flat, not every such curve was filed as active; inconclusive = small, poorly fitted or top-dose-only effect, or effect the other way, or a change in a side signal; inactive = no such curve, though single readings can be large or run the other way; also: % of control where 0% means no effect
Target sequence (Q99816 whole entry, looked up): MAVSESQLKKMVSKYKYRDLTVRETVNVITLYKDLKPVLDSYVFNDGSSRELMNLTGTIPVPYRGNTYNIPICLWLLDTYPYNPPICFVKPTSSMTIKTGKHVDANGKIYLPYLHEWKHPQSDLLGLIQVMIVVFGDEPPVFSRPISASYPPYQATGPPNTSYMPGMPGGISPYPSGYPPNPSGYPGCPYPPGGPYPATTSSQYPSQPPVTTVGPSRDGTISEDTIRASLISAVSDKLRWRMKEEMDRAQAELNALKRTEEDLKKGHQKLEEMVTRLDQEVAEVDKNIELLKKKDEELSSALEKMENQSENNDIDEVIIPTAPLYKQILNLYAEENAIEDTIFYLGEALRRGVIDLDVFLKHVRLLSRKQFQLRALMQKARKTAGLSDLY
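Compounds were pin-transferred onto Tsg101 binding domain (10 uM final) in HEPES pH 7.5 buffer, then FITC-PTAP peptide was added at 50 nM final. After 20 min at RT, polarization reported peptide displacement across a qHTS concentration series.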
RGS4 inhibitor – blocks human RGS4-accelerated GTP hydrolysis | Transcreener GDP fluorescence polarization, RGS4-accelerated GTP hydrolysis | Potency, µM (highest dose often 114 µM), for inactives: top-dose activity change, negative = inhibition, usual class: inhibitors | 390,000 compounds, 0.039% hits | AID 504845; also: % is scaled to controls: 0 for no effect and ±100 for the full control effect; nearly all actives have a fitted effect of over 75% in size
Target sequence (P49798 whole entry, looked up): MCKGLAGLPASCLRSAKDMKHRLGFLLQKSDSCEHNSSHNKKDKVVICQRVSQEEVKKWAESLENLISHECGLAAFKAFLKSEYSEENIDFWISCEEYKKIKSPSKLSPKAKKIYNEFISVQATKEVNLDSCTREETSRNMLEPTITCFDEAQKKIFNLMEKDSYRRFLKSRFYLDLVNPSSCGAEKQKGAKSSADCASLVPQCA
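MLSMR compounds (23 nl, pin-transferred) preincubated 10 min at room temperature with a 500nM (2x) first reagent, then RGS4 at 900nM (2x) plus Transcreener GDP mix added; fluorescence polarization (620/688 nm) read before and after 90 min at 30 °C.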
KB-V1 cytotox – kills drug-selected multidrug resistant KB-V1 cells. KB-V1 MDR cells viability, CellTiter-Glo, 72 h. Potency, µM (titrated, usually from 46.1 µM), usual class: cytotoxic. 400,000 compounds, 3.4% hits; also: % is scaled to controls: 0 for no effect and ±100 for the full control effect; nearly all actives have a fitted effect of over 60% in size
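qHTS viability screen in drug-selected KB-V1 MDR cells: 72 h compound treatment at 37 degrees C, ATP luminescence end point.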
Numbers without * were called inactive; i = inactive; ? = inconclusive; . = no result shown; [ ] = dose if it differs, or a comment. Unless noted, calls follow the shape of the dose curve; as a rule, active = well fitted curve in the direction sought with a large enough effect; inconclusive = small, poorly fitted or top-dose-only effect, or another doubt; inactive = no such curve, though single readings can be large; an effect the other way counts as inactive or inconclusive. Potency is read from the fitted curve at half-maximal effect.

SMILES | MCF10A rerep | SW480 rerep | KB-3-1 tox | TSG101-PTAP inh | RGS4 inhibitor | KB-V1 cytotox
Fc1cccc(Nc2ncnc3[nH]ncc23)c1 | 4.1µM* | -25% | i | -3% | 2% | i
C=CCNC(=O)/C(C#N)=C/c1c(N2CC(C)OC(C)C2)nc2ccccn2c1=O (stereo not given) | ? | 16µM* | i | 0% | -3% | i
CC(=O)Nc1ccc(S(=O)(=O)NCCC(=O)Nc2ccc(C)c(Cl)c2)cc1 | 2% | -74% | i | -3% | -2% | i
Cn1cc(CN2CCC(n3nccc3NC(=O)c3ccccc3Cl)CC2)cn1 | 2% | -19% | i | . | 7% | ?
CC(=O)Nc1ccc(NC(=O)C(C)OC(=O)c2ccccc2NS(=O)(=O)c2cccs2)cc1 (stereo not given) | 11% | -17% | i | -1% | 6% | i
COc1ccc(-c2ccc(SCC(=O)c3cccs3)nn2)cc1OC | 4% | 3% | i | -1% | -12% | 2.3µM*
CCCC[n+]1c(/C=C/c2c(OC)cc(OC)cc2OC)ccc2ccccc21 | . | . | i | . | . | i
Cc1ccc(OCC(O)CN2CCN(c3ccc(C)cc3)CC2)cc1 (stereo not given) | 0.82µM* | -21% | i | -3% | -6% | i
O=c1oc2ccc(F)cc2cc1-c1nc(-c2cccs2)no1 | . | . | . | . | 12% | .
O=S(=O)(N/N=C1/CC(c2ccccc2)Oc2ccccc21)c1ccc(Br)cc1 (stereo not given) | 10µM* | ? | 18µM* | -4% | 5% | 23µM*
CCNC(=S)NNC(=O)c1cc(-c2ccc(OCC)cc2)nc2ccccc12 | 29% | ? | ? | -10% | -37% | i
Cc1cccnc1Nc1nc(-c2ccccc2)cs1 | 10% | -66% | i | -8% | -15% | i
Cc1ccccc1NC1=C/C(=N\S(=O)(=O)c2ccc(C(=O)O)cc2)c2ccccc2C1=O | 2.1µM* | ? | ? | -10% | -29% | ?
O=C(Cn1cnc2c(nnn2-c2cccc(Cl)c2)c1=O)N1CCCC1 | 4% | 0% | i | 0% | -11% | 13µM*
COc1cccc(-c2cn3c(n2)sc2cc(C(=O)NCc4ccccc4F)ccc23)c1 | . | . | . | . | -8% | .
Cc1ccnc(NC(=S)Nc2cccc([S+](=O)([O-])Nc3ccccc3F)c2)c1 | . | . | i | . | . | i
O=C(Cc1nc2ccccc2[nH]1)N/N=C/c1ccccc1 | 12µM* | 21µM* | i | -7% | 2%[11.4 µM] | i
CC(=O)c1c(C)[nH]c(C(=O)Nc2nc(-c3ccc(-c4ccccc4)cc3)cs2)c1C | 3.3µM* | 5% | 15µM* | -5% | 16% | 21µM*
Cc1cc(C(=O)CSc2nnc(-c3ccc(F)cc3)o2)c(C)n1CC1COc2ccccc2O1 (stereo not given) | 16µM* | 8% | i | -4% | -25% | i
Cc1ccc(-c2nnc(-c3ccccc3)c(-c3ccccc3)n2)cc1 | 22% | 3% | i | -3% | -12% | 18µM*
Cc1ccc(-n2ncc3c(=O)[nH]c(SCC(=O)N4CCOCC4)nc32)cc1 | 26µM* | -5% | i | -7% | -16% | i
CC1CCc2c(sc(NC(=O)Cc3ccccc3)c2C(=O)Nc2ccc(Cl)cc2)C1 (stereo not given) | . | . | . | . | -3% | .
N#C/C(=C\c1ccc(Br)cc1)c1nc(-c2cc3cc(Br)ccc3oc2=O)cs1 | . | . | i | . | 6% | ?
CCOC(=O)C1CCN(Cc2cc(C(C)C)c(O)c(C(C)C)c2)CC1 | ? | 2% | i | -3% | 22% | ?
COc1ccccc1S(=O)(=O)N1CCN(c2nc(-c3cccs3)nc3ccccc23)CC1 | . | . | . | . | -10% | .
SMILES | MCF10A rerep | SW480 rerep | KB-3-1 tox | TSG101-PTAP inh | RGS4 inhibitor | KB-V1 cytotox
COc1cccc2sc(Nc3nnc(-c4ccccc4Cl)o3)nc12 | ? | 2.6µM* | ? | 0% | -2% | i
COc1ccc(Cl)cc1NC(=O)C(C)n1nnc2sc3c(c2c1=O)CCCC3 (stereo not given) | . | . | i | . | 2% | i
Cc1cc(/C=N\NC(=O)CC(=O)NC2CCCCC2)c(C)n1-c1ccc(Cl)c(Cl)c1 | 30% | 27% | ? | -6% | -48% | ?
CCOC(=O)C1CCCN(C(=O)c2cccc(S(=O)(=O)N(C)c3c(C)n(C)n(-c4ccccc4)c3=O)c2)C1 (stereo not given) | -35% | ? | ? | -2% | 2% | i
COC(=O)c1cc(-c2c(-c3cc(OC)c(OC)c(OC)c3)noc2C)cc([N+](=O)[O-])c1 | ? | 27% | ? | 4% | 11% | i
CCOC(=O)c1[nH]c2ccc(OC)cc2c1NC(=O)OC | -5% | -8% | i | 1% | 7% | i
Cc1ccc(N2C(=O)/C(=C/c3cccnc3)SC2=S)cc1 | 0% | 2% | i | 0% | -7% | i
Cc1ccc(NC(=O)c2cnc(N3CCN(c4ccccn4)CC3)c3ccccc23)c(Br)c1 | 18µM* | ? | ? | -1% | ? | ?
Cc1ccc(-c2cc(C(=O)NCc3ccccn3)c3ccccc3n2)cc1C | 5.8µM* | ? | ? | -2% | -24% | 15µM*
CN1CCc2c(sc(NC(=O)c3ccc(S(=O)(=O)N4CCCC4)cc3)c2C(N)=O)C1 | 14% | 1% | i | -3% | ? | i
COc1nc(Nc2cccc(F)c2)nc(OC)n1 | 5% | -15% | ? | 0% | 14% | 6.5µM*
CCN(CC)CCCNC(=O)c1ccc2c(c1)N(Cc1c(F)cccc1Cl)C(=O)c1ccccc1S2 | . | . | ? | . | -1% | i
Cc1ccc(C(=O)Nc2ccc3nc(SCC(=O)N4CCCc5ccccc54)sc3c2)cc1 | . | . | . | . | 13% | .
Nc1c(Cl)cc2c(c1Br)Cc1ccccc1-2 | -4% | 5% | i | -7% | 1% | i
CCc1nc2oc3ccccc3c(=O)c2c(=O)n1-c1ccc(C)cc1 | 2% | -10% | i | -3% | -23% | i
CCN(CC)C(=O)c1ccc2nc3ccccc3nc2c1 | ? | 5.2µM* | 5.8µM* | 0% | 46% | 16µM*
Cc1ccccc1C(=O)N1CCN(c2ccc([N+](=O)[O-])c(NCc3cccnc3)c2)CC1 | 4% | -1% | i | -3% | -16% | 4.1µM*

High-throughput results as filed in PubChem BioAssay.
